Molecules are shown by their SMILES. Compounds without any hit were thinned out: in the full panel of roughly 83,000, 20% have a hit.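 Plates (96-well) were seeded with cells, treated with compound at one concentration, and incubated for 48 hours before percent growth was determined.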 Calls of active or inactive are those of the source. The calls were made as follows: active = growth percent below 10; inactive = the rest.

From PubChem BioAssay (NCI) come the findings set out here.

The test concerns MDA-MB-468 breast. Description: NCI-60 one-dose screen, 48 h (100 = growth as untreated, 0 = no growth, -100 = all killed). Conditions: 10 µM unless noted.
As for `C=C(CN1CC=CCC1)[C@@H]1CC[C@]2(C(=O)OC)CC[C@]3(C)[C@H](CC[C@@H]4[C@@]5(C)CC[C@H](OC(C)=O)C(C)(C)[C@@H]5CC[C@]43C)[C@@H]12`, the growth is 55.6% (inactive).

Consider `Cc1ccc2c(n1)C(=O)C(Br)=C(C1CCCC1)C2=O`, for which the growth was 95.2% (inactive).

In the case of `O=C(CCN1CCCC1)Nc1ccc2c(Nc3ccc(F)cc3)c3ccccc3nc2c1`, the growth is -66.6% (active).

Consider `O=C1Nc2ccccc2/C1=N\c1nnc(-c2ccccc2)o1`, for which the growth was 69.6% (inactive).

As to `CCNC(=O)Oc1ccc(/C(=C(/C)Cc2ccc(OC)cc2)c2ccc(OCCN3CCCCCC3)cc2)cc1`, the growth was 51.8% (inactive).

Turning to `O=[N+]([O-])c1ccc(-c2cc3c(Nc4ccc(Cl)c(C(F)(F)F)c4)ncnc3s2)cc1`, the growth is -10.2% (active).

Turning to `COc1cc(OCc2cccc(-c3ccc4c(c3)OCCO4)c2C)cc(OC)c1C=O`, the growth was 21.8% (inactive).

Consider `COc1ccc2c(c1)N(CCO)C1=C(C(=O)OC1)C2c1cccc(Br)c1` (stereo not given), for which the growth was 12.9% (inactive).

Take `COc1cccc(C2CC(=O)Nc3c2c(C)nn3-c2nc3ccccc3[nH]2)c1OC` (stereo not given): the growth was 71.5% (inactive).

Turning to `Nc1cccc2c(=S)c3ccccc3[nH]c12`, the growth is 86.1% (inactive).

As to `Oc1cccc(Nc2nc(-c3ccccn3)cs2)c1`, the growth is 110% (inactive).

Turning to `O=S(=O)(/N=c1/n(-c2ccccc2)nc2n1CCN2C1=NCCN1)c1ccc(-c2ccccc2)cc1`, the growth was 94.3% (inactive).

As to `COc1ccc(/C=C2\COc3ccc(O)c(O)c3C2=O)c(OC)c1OC`, the growth was 7.7% (active).

Turning to `CN1CCN(Cc2ccc(NC(=O)c3[nH]ncc3Nc3ncnc4[nH]ccc34)cc2)CC1`, the growth is -51.8% (active).

Consider `c1ccc(-c2cn3c(ccc4ccccc43)n2)cc1`, for which the growth is 30.6% (inactive).

Consider `CCCCCCNC(=O)Oc1ccc(/C(=C(/C)c2ccc(OC)cc2)c2ccc(OCCN3CCCCCC3)cc2)cc1`, for which the growth is 1.03% (active).

In the case of `O=C(Nc1ncc(Cc2cc(Cl)ccc2Cl)s1)c1cccs1`, the growth is 18% (inactive).

For `Cc1ccc(OC2=C(C#N)C(=N)N3C(=NN2)Sc2c(C)ccc(C)c23)cc1`, the growth was 110% (inactive).

As to `Oc1ccccc1/C=N/N1CCCCCC1`, the growth is 107% (inactive).

As to `Oc1ccc(O)cc1`, the growth was 96.7% (inactive).

As for `CCCCc1ccc(N=Nc2ccc(OCC[N+](C)(C)C)cc2)cc1`, the growth is 4.13% (active).

Consider `Nc1ccccc1SC1CC(=O)N(c2cccc3ccccc23)C1=O` (stereo not given), for which the growth was 87% (inactive).

Regarding `CN1C(=O)N(C)C2(c3ccccc3)n3c(s/c(=C\c4ccccc4)c3=O)=NNC12c1ccccc1` (stereo not given), the growth was 80.8% (inactive).

For the compound `Cc1cccc(Oc2ccc(Nc3ncnc4ccc(NC(=O)CN5CCN(C)CC5)cc34)cc2Cl)c1`, the growth was -62.9% (active).

Take `O=C1CSC(c2ccccc2)N1c1ccccc1` (stereo not given): the growth is 90.6% (inactive).

Regarding `CCCCC/C(=C\c1ccccc1)C1OC(C)C(C)O1` (stereo not given), the growth was 98.8% (inactive).

For `Clc1cc2c(c(CSc3nc4ccccc4n4cccc34)c1)OCOC2`, the growth was -1.64% (active).

As to `COc1cccc2c1C=CC1(O2)Oc2cccc(OC)c2C=C1C` (stereo not given), the growth is 39.5% (inactive).

As to `Cc1nc(NC(=S)Nc2ccc(F)cc2)sc1C(=O)NNC(=S)Nc1ccc(F)cc1`, the growth is 44.6% (inactive).

Consider `N=C1c2nc3n(c2C(=O)c2nc4n(c21)CCCCC4)CCCCC3`, for which the growth was 99.8% (inactive).

Consider `O=C(CSc1nnc(-c2ccc(Cl)c(Cl)c2)n1-c1ccccc1)Nc1ccc(C(=O)/C=C/c2ccc(Cl)cc2)cc1`, for which the growth is 98.4% (inactive).

For the compound `COc1cc2c(-c3nc4cc(Cl)c(F)cc4s3)cc(=O)oc2c(C)c1OC`, the growth is -58.7% (active).

On to `CCCCNC(=O)c1ccc(OCC)cc1`, for which the growth was 117% (inactive).

Consider `O=C(O)c1cn(C2CC2)c2cc(N3CCN(Cc4cc(Cl)ccc4O)CC3)c(F)cc2c1=O`, for which the growth was 81.9% (inactive).

Turning to `NC(=O)c1ccc[n+](Cc2ccccc2)c1`, the growth was 98.4% (inactive).

Regarding `CC1(C)CC[C@]2(C(=O)N3CCOCC3)CC[C@]3(C)C(=CC[C@@H]4[C@@]5(C)C/C(=C/c6ccco6)C(=O)C(C)(C)[C@@H]5CC[C@]43C)[C@@H]2C1`, the growth was 82.3% (inactive).

Turning to `CCCCNC(=O)C(=O)NCCCC`, the growth was 102% (inactive).

Consider `COc1ccc(C2OC(N)=C(O)C2=O)cc1OC` (stereo not given), for which the growth was 109% (inactive).

On to `O=C(CN1CCN(c2cc(=O)n(-c3ccccc3)c3ccccc23)CC1)Nc1nc(-c2ccc(Cl)cc2)cs1`, for which the growth was 9.61% (active).

`CC/C=C\C[C@H](O)C/C=C1/C(=O)C=C[C@@H]1C/C=C\CCCC(=O)O`: the growth was 28.7% (inactive).
